16 compounds from PubChem BioAssay (NCI) can be followed below.

Some test systems named below: NCI-H23 lung; NCI-H226 lung; NCI-H322M lung; HOP-62 NSCLC; NCI-H460 lung; A549/ATCC NSCLC; 786-0 renal; COLO 205 colon; DU-145 prostate; NCI-H522 lung.
Common to all, as to assay: NCI-60 one-dose screen, 48 h (100 = growth as untreated, 0 = no growth, -100 = all killed)
Holding throughout (settings): 10 µM unless noted

About 83,000 compounds went through this panel and 20% of them were active in at least one assay; those are over-represented in the sample as a whole.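 Growth was measured after 48 h exposure to one concentration of compound in 96-well plates. Values under 10 count as active.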 A number with no mark means an inactive call. Calls of active or inactive are those of the source.

With `Cn1cnc([N+](=O)[O-])c1S(=O)(=O)Oc1ccc(Cl)cc1`, the growth with NCI-H23 lung was 96%; with NCI-H226 lung, 97.8%; in the experiment with NCI-H322M lung, 104%; in the experiment on HOP-62 NSCLC, 92.3%; with NCI-H460 lung, 103%; in the experiment with A549/ATCC NSCLC it was 96%. Besides, the values for the growth with 786-0 renal, in the experiment with COLO 205 colon and with DU-145 prostate were 94.4%, -90% (active) and 81.5%, respectively.

`Cc1cc(CC(=O)O)n(C)c1C(=O)c1ccc(Cl)cc1`: the growth is 96.3% in the experiment on NCI-H23 lung; 95.2% in the experiment with NCI-H226 lung; 120% in the experiment on NCI-H322M lung; 117% in the experiment on HOP-62 NSCLC; 115% with NCI-H460 lung; 108% in the experiment on A549/ATCC NSCLC. In addition, the growth in the experiment on 786-0 renal was 103%; with COLO 205 colon, 114%; in the experiment with DU-145 prostate, 125%.

For the compound `CN1C(=O)C(=Cc2cn(Cc3ccccc3)c3ccc(Br)cc23)C(=O)N(C)C1=O`, the growth in the experiment on NCI-H23 lung was 105%; in the experiment with NCI-H226 lung, 32.3%; with NCI-H322M lung, 93.8%; with HOP-62 NSCLC, 85.8%; in the experiment with NCI-H460 lung it was 35.1%; in the experiment on A549/ATCC NSCLC, 88.5%. The growth is 98.2% in the experiment on 786-0 renal, 89.6% in the experiment on COLO 205 colon and 97.1% in the experiment on DU-145 prostate.

`Nc1nc(Cl)c2[nH]cnc2n1`: the growth was 87% in the experiment on NCI-H23 lung; 101% in the experiment with NCI-H226 lung; 93.1% with NCI-H322M lung; 95.2% with HOP-62 NSCLC; 86.9% with NCI-H460 lung; 96.8% with 786-0 renal. For the same compound, the growth with COLO 205 colon is 103%; with DU-145 prostate, 119%.

As for `Cc1cc(NC(=O)c2ccc(N)cc2)ccc1N=Nc1ccc2c(O)c(N=Nc3ccc(Cl)c(S(=O)(=O)O)c3)c(S(=O)(=O)O)cc2c1`, the growth with NCI-H23 lung was 69.9%; with NCI-H226 lung it was 81.9%; in the experiment on NCI-H322M lung, 62.5%; in the experiment with HOP-62 NSCLC, 64.2%; in the experiment on NCI-H460 lung it was 49.7%; with A549/ATCC NSCLC, 60.5%. The results for the growth in the experiment on 786-0 renal, with COLO 205 colon and in the experiment with DU-145 prostate were 110%, 117% and 111%, respectively.

As for `Nc1ccccc1-c1ccc([N+](=O)[O-])cc1`, the growth with NCI-H23 lung is 68.7%; with NCI-H226 lung it was 87.6%; with NCI-H322M lung it was 57%; in the experiment with HOP-62 NSCLC, 53.1%; in the experiment with NCI-H460 lung, 33.6%; in the experiment on A549/ATCC NSCLC, 63.3%. Further, the growth was 46.7% with 786-0 renal, 23.8% in the experiment on COLO 205 colon and 59.3% with DU-145 prostate.

As for `CCN(CC)CCOc1ccc(C2=C(c3ccccc3)CCc3cc(OC)ccc32)cc1`, the growth is -11.6% (active) with NCI-H23 lung; 58.6% in the experiment with NCI-H226 lung; 17.6% in the experiment with NCI-H322M lung; -74.9% (active) in the experiment on HOP-62 NSCLC; -55.9% (active) in the experiment with NCI-H460 lung; -82.3% (active) with 786-0 renal. Moreover, the growth in the experiment with COLO 205 colon was -69.6% (active); with DU-145 prostate, 41.3%.

For `NC(N)=NC(N)=NCCCc1ccccc1`, the growth was 50.2% [100 µM] in the experiment on NCI-H23 lung; 63.4% [100 µM] in the experiment with NCI-H226 lung; 84.6% [100 µM] in the experiment on NCI-H322M lung; 65.1% [100 µM] in the experiment on HOP-62 NSCLC; 47.2% [100 µM] with NCI-H522 lung; 62.3% [100 µM] with A549/ATCC NSCLC. The growth in the experiment on 786-0 renal is 56.2% [100 µM].

`Oc1[nH]c2ccccc2c1/C=c1/ccc2c(c1)N=C(c1cc(F)cc(F)c1)N=2`: the growth with NCI-H23 lung is 64.3%; in the experiment with NCI-H226 lung it was 85.4%; in the experiment on NCI-H322M lung it was 83.1%; in the experiment on HOP-62 NSCLC, 101%; in the experiment on NCI-H522 lung, 59.7%; in the experiment on A549/ATCC NSCLC, 66.5%. Also, the growth is 64.2% in the experiment on 786-0 renal, 96% with COLO 205 colon and 72.1% in the experiment on DU-145 prostate.

`COc1cc2cn3c4ccc(O)cc4nc(N)c3c2cc1OC`: the growth in the experiment with NCI-H23 lung is 0.98% (active); in the experiment with NCI-H226 lung it was 25.7%; in the experiment on HOP-62 NSCLC it was 11.9%; in the experiment on NCI-H460 lung, 1.19% (active); in the experiment with NCI-H522 lung, -39.4% (active); with A549/ATCC NSCLC, 18.4%. Further, the growth in the experiment with 786-0 renal is 6.11% (active).

For `c1coc([C@@H]2C[C@@H]3Cc4ccc5ccccc5c4N2O3)c1`, the growth in the experiment on NCI-H23 lung was 94.3%; with NCI-H226 lung, 107%; in the experiment with NCI-H322M lung it was 106%; in the experiment on HOP-62 NSCLC, 88.6%; in the experiment on NCI-H522 lung, 86.8%; in the experiment with A549/ATCC NSCLC, 94.9%. The growth is 103% in the experiment with 786-0 renal, 130% in the experiment with COLO 205 colon and 120% in the experiment on DU-145 prostate.

For `Fc1ccc(-c2nnc(-c3c(-c4ccc(F)cc4)nc4ncccn34)o2)cc1`, the growth was 98.2% in the experiment with NCI-H23 lung; 113% with NCI-H226 lung; 105% in the experiment with NCI-H322M lung; 105% with HOP-62 NSCLC; 89.1% in the experiment on NCI-H522 lung; 96% in the experiment with A549/ATCC NSCLC. The growth with 786-0 renal was 93.1%; in the experiment with COLO 205 colon, 104%; in the experiment on DU-145 prostate, 103%.

Take `COc1cc(OC)c2sc(-c3ccc(-n4cncc4-c4ccc(N)cc4)cc3)nc2c1`: the growth was 101% with NCI-H23 lung; 98.7% with NCI-H226 lung; 84.7% in the experiment with NCI-H322M lung; 110% in the experiment with HOP-62 NSCLC; 84.8% in the experiment with NCI-H522 lung; 60% in the experiment on A549/ATCC NSCLC. For the same compound, the growth is 71.8% in the experiment on 786-0 renal and 80.3% in the experiment with DU-145 prostate.

On to `C/C(=N/N=C(N)N)c1ccc(N)cc1`, for which the growth was 100% with NCI-H23 lung; 102% in the experiment on NCI-H226 lung; 79.2% in the experiment on NCI-H322M lung; 91.5% with HOP-62 NSCLC; 91.5% in the experiment on NCI-H522 lung; 103% in the experiment with A549/ATCC NSCLC. The growth with 786-0 renal was 96%; with DU-145 prostate, 107%.

Turning to `O=Nc1ccc(O)c(=O)cc1`, the growth in the experiment on NCI-H23 lung is 70.6%; in the experiment with NCI-H226 lung, 38.4%; with HOP-62 NSCLC it was 88.1%; with NCI-H460 lung, 114%; in the experiment on NCI-H522 lung it was -74.1% (active); with A549/ATCC NSCLC, 110%. Moreover, the growth in the experiment on 786-0 renal was 15.9%; with COLO 205 colon it was -21.6% (active).

As to `COc1c(C)c2c(c(O)c1C/C=C(\C)CCC(=O)OCCN1CCOCC1)C(=O)OC2`, the growth in the experiment with NCI-H23 lung is 19.4%; in the experiment with NCI-H226 lung, 50.2%; with NCI-H322M lung, 33.2%; with HOP-62 NSCLC, 34.9%; in the experiment with NCI-H522 lung, -3.49% (active); in the experiment with A549/ATCC NSCLC it was 5.79% (active). Also, the growth was 24.7% in the experiment on 786-0 renal, 38.1% with COLO 205 colon and 36.4% in the experiment on DU-145 prostate.
